Bioassay records from PubChem.
SUMO Mot1 rescue = inhibitors of SUMOylation pathway: yeast Mot1-301 growth rescue; S. cerevisiae Mot1-301 growth rescue, ATP luminescence, 38.5C; percent above DMSO median, 100 means doubled; growth rescue, % at 18.8 µM; actives 1% (n = 320,000);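 active = every valid replicate shows activation above 250% relative to neutral control wells; inactive = the rest, any valid replicate at or below 250%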
aDG glyco up = alpha-DG glycosylation activation; activation, % at 10 µM; actives 0.22% (n = 360,000); Pro5-aDG cells, alpha-DG glycosylation AlphaScreen (IIH6); 0% Pro5, 100% B10-LARGE cell signal; AID 624168;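 active = activation of at least 8% versus controls, or a plate z-score of at least 8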;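 note: Pro5 are CHO cells carrying HIG-tagged alpha-DG that lacks glycosylation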
ARNT-TACC3 inh = ARNT/TACC3 interaction disruption; Q9Y6A5; AlphaScreen His-ARNT PAS-B/GST-TACC3 binding, luminescence; TACC3 fragment carries E629A point mutation; inhibition, % at 9.99 µM; actives 0.66% (n = 390,000); AID 623870;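 active = mean inhibition of replicates at least 50% and at least half of replicates each reaching 50%; inconclusive = half or more replicates reach 50% but mean below 50%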
AI-2 QS modul = Vibrio harveyi AI-2 quorum sensing modulation; AID 2094; Vibrio harveyi JMH597 AI-2 luminescence/OD600 ratio, 9 h; active compounds read low; strain lacks LuxN and CqsS sensors; 0 = neutral-control median; actives 0.4% (n = 300,000); activity change, % at 7.5 µM; in the data active = activity change below about -75%, passing the limit was not always enough; inconclusive = no clear call, values can overlap the other calls;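 note: luminescence divided by OD600 gain over 9 h not by final OD600 alone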
Bfl-1 A1 inh = inhibitors of the anti-apoptotic protein A1, read as caspase activation. caspase activation, % (concentration not given with the values). MEF A1-2A-BIM cells, Caspase-Glo 3/7 luminescence, 3 h; percent of clofoctol response, vehicle zero. actives 0.066% (n = 330,000);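 active = over half of replicate activation scores above 10%, or exactly half above 10 with the replicate mean above 10; inconclusive = replicate mean below 10 yet half the replicates above 10; inactive = over half of replicates below 10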
JMH597 growth = retest: inhibitors of Vibrio harveyi JMH597 growth | shares compounds with AI-2 QS modul | OD600 absorbance, 9 h; lacks LuxN and CqsS sensors | growth inhibition, % at 7.5 µM | actives 1% (n = 750) | AID 2726;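 active = every replicate shows growth inhibition above 50%; inconclusive = at least half, but not all, replicates pass that cutoff; inactive = fewer than half of replicates pass it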
BB721 lum counter = retest counter-screen: BB721 constitutive quorum sensing luminescence decrease; shares compounds with AI-2 QS modul; Vibrio harveyi BB721 luminescence, 9 h; inhibition, % at 7.5 µM; actives 95% (n = 750);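 active = inhibition above about 80% in every replicate, not just on average, limit read from the data; inconclusive = at least half of replicates past the limit, but not all; inactive = fewer than half of replicates past the limit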
BB721 growth = retest: inhibitors of Vibrio harveyi BB721 growth. growth inhibition, % at 7.5 µM. shares compounds with AI-2 QS modul. OD600 absorbance, 9 h. actives 3% (n = 750);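 active = every replicate shows growth inhibition above 50%; inconclusive = at least half but not all replicates above 50% inhibition; inactive = under half of replicates above 50% inhibition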
AI-2 QS JMH597 = Vibrio harveyi AI-2 signaling luminescence modulation – JMH597 strain, confirmation. shares compounds with AI-2 QS modul. inhibition, % at 7.5 µM. Vibrio harveyi JMH597 AI-2 quorum sensing luminescence, 9 h; luxN and CqsS knockout, AI-2 only. actives 97% (n = 750);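 active = every replicate shows more than 75% inhibition of signal versus neutral control wells; inconclusive = half to three quarters of replicates exceed 75% inhibition; inactive = fewer than half of replicates exceed 75% inhibition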
Each line names hits and unclear results; the compound was inactive in the other large screens (follow-up assays come after a bar, where shown). Compounds with a hit are over-represented: about 1.8% of the library has one in this group of screens.

CN(C)S(=O)(=O)c1ccc(NC(=O)COc2ncnc3c2cnn3-c2ccccc2)cc1	AI-2 QS modul inconclusive | JMH597 growth inactive | BB721 lum counter 91 | BB721 growth inactive | AI-2 QS JMH597 95
Oc1ccc(-n2nnnc2SCc2ccccc2Br)cc1	AI-2 QS modul inconclusive | JMH597 growth inactive | BB721 lum counter 81 | BB721 growth inactive | AI-2 QS JMH597 87
Cc1c(NC(=O)c2cc(-n3cnnc3)ccc2Cl)cccc1-c1nc2ccccc2s1	none
CCN=C1SC(C(=O)Nc2cccc(Cl)c2)CC(=O)N1CC (stereo unspecified)	none
O=C(C[C@@H]1C=C[C@@H](NC(=O)Cc2ccccn2)[C@@H](CO)O1)NCCc1ccncc1	none (no result: SUMO Mot1 rescue, aDG glyco up, AI-2 QS modul, Bfl-1 A1 inh)
O=C(NCc1ccc2c(c1)CCO2)Nc1ccccc1	AI-2 QS modul -83 | JMH597 growth inactive | BB721 lum counter 96 | BB721 growth inactive | AI-2 QS JMH597 96
CSc1ccc(S(=O)(=O)N2CCC(C(=O)NCc3ccco3)CC2)cc1	AI-2 QS modul -90 | JMH597 growth inactive | BB721 lum counter inactive | BB721 growth inactive | AI-2 QS JMH597 100
Cc1ccc(CNc2oc(-c3ccco3)nc2C#N)cc1	AI-2 QS modul -86.5 | JMH597 growth inactive | BB721 lum counter 94.9 | BB721 growth inactive | AI-2 QS JMH597 97.6
N/C(=N\OC(=O)CCc1ccccc1)c1ccccc1Cl	AI-2 QS modul -85 (no result: ARNT-TACC3 inh) | JMH597 growth inactive | BB721 lum counter 92 | BB721 growth inactive | AI-2 QS JMH597 92
CN1c2ccc(C#Cc3cccnc3)cc2[C@@H]2[C@@H](CCN2C(=O)Cc2cccnc2)[C@@H]1CO	none (no result: SUMO Mot1 rescue, aDG glyco up, AI-2 QS modul, Bfl-1 A1 inh)
O=[N+]([O-])C(/C=C(/Cl)[N+](=O)[O-])=C(N1CCCCC1)N1CCCCC1	none (no result: AI-2 QS modul)
O=C(Cc1ccc(Cl)cc1)N/N=C/c1cccs1	AI-2 QS modul inconclusive | JMH597 growth inactive | BB721 lum counter 89 | BB721 growth inactive | AI-2 QS JMH597 90
O=S(=O)(c1cccs1)N1CCN(CC(O)COc2cccc(Br)c2)CC1 (stereo unspecified)	AI-2 QS modul -82 | JMH597 growth inactive | BB721 lum counter 88 | BB721 growth inactive | AI-2 QS JMH597 93
O=C(NCCCCNC(=O)c1c(Cl)cccc1Cl)c1c(Cl)cccc1Cl	none (no result: ARNT-TACC3 inh)
Cn1c(O)c(N=NC(=O)c2ccco2)c2ccccc21	none
[O-][n+]1ccccc1/C=C/c1ccccc1	none
Nn1c(SCC(=O)Nc2ccc(OC(F)F)cc2)nnc(Cc2ccccc2)c1=O	AI-2 QS modul -92 | JMH597 growth inactive | BB721 lum counter 96 | BB721 growth inconclusive | AI-2 QS JMH597 97
O=C(Nc1ccc(S(=O)(=O)Nc2nccs2)cc1)c1cnc(Cl)c(Cl)c1	none
O=C(NCCc1ccc(Cl)cc1)c1cnccn1	none
O=C(Cn1cnc2ccccc2c1=O)Nc1ccc(S(=O)(=O)N2CCOCC2)cc1	AI-2 QS modul -94 | JMH597 growth inactive | BB721 lum counter 99 | BB721 growth inactive | AI-2 QS JMH597 99
Cc1ccc(/C=N/NC(=O)Nc2ccccc2)o1	none
O=C(c1ccc2c3n(nc2c1)-c1ccccc1CO3)N1CCCCC1	AI-2 QS modul -84 | JMH597 growth inactive | BB721 lum counter 89 | BB721 growth inactive | AI-2 QS JMH597 95
Cc1ccc(NC(=O)c2cccc(S(=O)(=O)N3CCN(c4ccccc4)CC3)c2)nc1	none
CC(C)CC(c1nnnn1C1CCCC1)N1CCN(C(=O)c2ccco2)CC1 (stereo unspecified)	none
CC(C)(C)c1ccc2c(c1)OC(C(=O)N/N=C\c1ccncc1)CO2 (stereo unspecified)	none
COc1ccc(NC(=O)CSCC(=O)Nc2ccccc2C(=O)N2CCCCC2)cc1	none (no result: AI-2 QS modul)
O=C(NCc1ccccn1)Nc1cccc(Cl)c1	none
CCC(=O)NC(=S)Nc1ccccc1F	none
Cn1cc(Cl)c(-c2n[nH]c(=S)n2-c2ccccc2)n1	none
Cc1nnsc1Sc1ccccn1	none
O=C(CNC(=O)c1cccc(Br)c1)N/N=C/c1cccs1	AI-2 QS modul -83 | JMH597 growth inactive | BB721 lum counter 91 | BB721 growth inactive | AI-2 QS JMH597 91
Nc1ccc(Br)c2c1C(=O)c1ccccc1C2=O	none (no result: aDG glyco up, ARNT-TACC3 inh)
COc1ccc(S(=O)(=O)N2CCC[C@H]2C(=O)N2CCC[C@H]2C(=O)NCc2ccncc2)cc1C	none (no result: SUMO Mot1 rescue, ARNT-TACC3 inh, AI-2 QS modul, Bfl-1 A1 inh)
COc1ccc(S(=O)(=O)n2cccc2)cc1	AI-2 QS modul inconclusive (no result: ARNT-TACC3 inh) | JMH597 growth inactive | BB721 lum counter 96 | BB721 growth inactive | AI-2 QS JMH597 99
O=C(Nc1ccc(F)cc1)c1nc(S(=O)(=O)Cc2ccccc2)ncc1Cl	none
CCOC(=O)CNC(=O)N1CCCC(C(=O)c2cccc(Cl)c2)C1 (stereo unspecified)	none (no result: ARNT-TACC3 inh)
O=C(O)c1ccc(NCc2cccc(Br)c2)cc1	AI-2 QS modul -91 | JMH597 growth inactive | BB721 lum counter 98 | BB721 growth inconclusive | AI-2 QS JMH597 98
COc1ccccc1NC(=O)Nc1nc(CC(=O)N2CCN(c3ccccc3F)CC2)cs1	none
CN(CCOC(=O)C1c2ccccc2Oc2ccccc21)C(C)(C)C	none
NC(=O)c1ccc(Oc2cccc3cccnc23)c([N+](=O)[O-])c1	none
c1ccc(Oc2cc(-c3ccccc3)ncn2)cc1	AI-2 QS modul -93 | JMH597 growth inactive | BB721 lum counter 98 | BB721 growth inactive | AI-2 QS JMH597 98
COc1ccc(-n2c(C)n[nH]c2=O)cc1	none
Cc1cccc(CSc2nnc(-c3ccco3)o2)c1	AI-2 QS modul -91 | JMH597 growth inactive | BB721 lum counter 97 | BB721 growth inactive | AI-2 QS JMH597 98
CC(C)=CC(=O)OCC(=O)Nc1ccc(SC(F)F)cc1	AI-2 QS modul -87 | JMH597 growth inactive | BB721 lum counter 93 | BB721 growth inactive | AI-2 QS JMH597 96
CC(=O)Nc1cccc(OCC(O)Cn2cnc3ccccc32)c1 (stereo unspecified)	none
